# Rows were chosen to be rich in hits. Some 1.6% of all compounds tested hit in one or more screens of this group.
# HTR5A ag ctr = HTR5A agonists in luminescence cell assay, primary screen, counter-screen for OPRM1-OPRD1 heterodimer agonist project, full-deck HTS | 5-hydroxytryptamine receptor 5A (Homo sapiens), P47898 | cell-based | activation, % at 9.3 µM | hit rate 0.61% among 340,000 | AID 504692, 2011; in the data active means activation mostly above about 9.5%, no sharp cut-off; inactive means mostly below about 7.6%;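 further: 0% = cells with vehicle only and 100% = reference agonist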
# OPRM1-OPRD1 inv = inverse agonists of MOR-DOR heterodimerization, primary screen, cell-based, luminescence | cell-based MOR-DOR heterodimer luminescence, inverse agonism | Mu-type opioid receptor (Homo sapiens) + Delta-type opioid receptor (Homo sapiens), … | inhibition, % at 9.3 µM | hit rate 0.21% among 340,000; in the data active means inhibition above about 22%, passing the limit was not always enough;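 further: 0% = cells with DMSO and 100% = wells without cells with DMSO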
# Target sequence (P35372 whole entry, looked up): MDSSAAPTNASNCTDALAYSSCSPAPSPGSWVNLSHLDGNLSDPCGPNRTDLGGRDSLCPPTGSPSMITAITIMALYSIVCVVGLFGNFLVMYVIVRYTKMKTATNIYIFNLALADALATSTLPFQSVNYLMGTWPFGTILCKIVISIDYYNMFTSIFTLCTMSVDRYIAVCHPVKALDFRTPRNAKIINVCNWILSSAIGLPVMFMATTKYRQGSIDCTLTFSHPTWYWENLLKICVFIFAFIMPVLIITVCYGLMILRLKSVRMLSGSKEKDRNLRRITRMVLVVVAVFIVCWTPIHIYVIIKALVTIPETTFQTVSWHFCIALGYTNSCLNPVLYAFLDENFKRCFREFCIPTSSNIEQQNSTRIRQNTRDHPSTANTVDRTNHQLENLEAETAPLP
# Target sequence (P41143 whole entry, looked up): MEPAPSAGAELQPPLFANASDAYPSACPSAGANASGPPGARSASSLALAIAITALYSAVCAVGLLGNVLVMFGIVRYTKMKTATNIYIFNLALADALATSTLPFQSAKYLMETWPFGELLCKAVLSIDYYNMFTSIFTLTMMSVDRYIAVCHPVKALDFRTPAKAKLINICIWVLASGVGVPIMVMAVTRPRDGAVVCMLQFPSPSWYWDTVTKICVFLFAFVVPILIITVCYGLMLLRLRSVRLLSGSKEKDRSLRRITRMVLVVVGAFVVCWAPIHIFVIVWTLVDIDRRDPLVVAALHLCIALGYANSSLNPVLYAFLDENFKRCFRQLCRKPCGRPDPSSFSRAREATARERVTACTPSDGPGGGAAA
# HTR5A inv ag = HTR5A inverse agonists in luminescence cell assay, primary screen, counter-screen for OPRM1-OPRD1 heterodimer inverse agonist project, full-deck HTS. 5-hydroxytryptamine receptor 5A (Homo sapiens), P47898. HTR5A cell line, inverse agonism. inhibition, % at 9.3 µM. hit rate 0.083% among 340,000. AID 504634, 2011; in the data active means inhibition mostly above about 23%, no sharp cut-off; inactive means mostly below about 18%;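 further: 0% = cells with DMSO and 100% = no-cell wells with DMSO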
# PolyA inh = polyadenylation inhibitors in yeast reporter cells, primary screen, luminescence, S. cerevisiae; S. cerevisiae SKY197-pL101 polyadenylation reporter, beta-gal luminescence; efflux-impaired pdr1/pdr3 knockout yeast; score 100 = 6 SD above DMSO; activity score, % at 12 µM; hit rate 0.02% among 300,000;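 active means lowest replicate activity score at least 50, where 100 means six control SD above control mean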;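 further: yeast exposed to compound for 9 h at 30 °C; higher score means more reporter readthrough which indicates perturbed polyadenylation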
# OPRM1-OPRD1 ag = agonists of OPRM1-OPRD1 heterodimerization, primary screen, cell-based, luminescence; AID 504326, 2011; activation, % at 9.3 µM; cells; Mu-type opioid receptor (Homo sapiens) + Delta-type opioid receptor (Homo sapiens), …; hit rate 0.3% among 340,000;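 further: 0% = vehicle-treated cells and 100% = reference agonist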
# NALP1 inh = NALP1 inflammasome inhibitors in reconstituted yeast, colorimetric, S. cerevisiae, triplicate retest | S. cerevisiae NALP1/ASC/caspase-1 growth, X-gal OD620, 72 h | inhibition, % at 10 µM | hit rate 0.61% among 280,000; in the data active means inhibition mostly above about 24%, no sharp cut-off; inactive means mostly below about 32%
# MOR-DOR ag conf = agonists of MOR-DOR heterodimerization, confirmation, cell-based, luminescence. cells, luminescence complementation. activation, % at 9.3 µM. shares compounds with OPRM1-OPRD1 ag. hit rate 45% among 830;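 further: 0% = vehicle-treated cells and 100% = reference agonist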
# HTR5A ag counter = HTR5A agonists in cells, counter-screen for OPRM1-OPRD1 heterodimer agonist project, cell-based, luminescence | shares compounds with OPRM1-OPRD1 ag | HTR5A agonist counterscreen | activation, % at 9.3 µM | hit rate 8% among 830 | AID 504905, 2011; in the data active means activation above about 17%;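 further: 0% = vehicle-treated cells and 100% = reference agonist response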
# Starred values were filed as active, the others as inactive; i = inactive; / = no result given. Unless noted, no stated cut-off is given here; in the data, active means activation above about 18%; inactive means the rest.
SMILES,HTR5A ag ctr,OPRM1-OPRD1 inv,HTR5A inv ag,PolyA inh,OPRM1-OPRD1 ag,NALP1 inh,MOR-DOR ag conf,HTR5A ag counter
CC[C@H](OC(C)=O)C(C[C@H](C)N(C)C)(c1ccccc1)c1ccccc1,-2,i,4,/,221*,/,2,52*
CN(C)C1(CNC(=O)Cc2ccccc2F)CCCCC1,-1,-7,3,-2,2,28,/,/
CC1OC(OC2C=C3CCC4C(CCC5(C)C(c6ccc(=O)oc6)CCC45O)C3(C)CC2)C(O)C(OC2OC(CO)C(O)C(O)C2O)C1O (stereo not drawn),26*,-401,-99,/,92*,/,2,0
CCCCN=C[C@]12CCC(O)CC1(O)CCC1[C@@H]2CC[C@]2(C)[C@H](C3C=CC(=O)O3)CCC12O (stereo partly drawn),31*,-396,-123,-2,71*,8,36*,27*
Cc1cccc(OCC(=O)N2CCN(Cc3ccc4c(c3)OCO4)CC2)c1,1,17,-2,-38,-3,11,/,/
O=c1[nH]c(CN2CC=C(c3ccccc3)CC2)nc2scc(-c3ccccc3)c12,6,3,-22,-2,-1,/,/,/
O=C(O)c1c[nH]c2ccc(S(=O)(=O)N(CCCl)CCCl)cc12,3,13,21,16,-2,40*,/,/
C[C@]12CCC3C(CCC4=CC(O)CC[C@@]43/C=N/O)C1(O)CCC2C1=CC(=O)OC1 (stereo partly drawn),29*,-355,-106,-1,69*,-3,38*,22*
CCC(=O)OC(Cc1ccccc1)(c1ccccc1)[C@H](C)CN(C)C (stereo partly drawn),9,-326,-22,/,81*,/,80*,-5
COc1cc2c3cc1Oc1c(OC)c(OC)cc4c1[C@H](Cc1ccc(cc1)Oc1cc(ccc1O)C[C@H]3N(C)CC2)N(C)CC4,1,6,1,/,-1,/,/,/
Cc1cc(-c2ccccc2)cc(C)[n+]1Cc1ccccc1,3,-299,3,0,53*,/,0,1
COC12CCC3(CC1C(C)(O)C(C)(C)C)[C@H]1Cc4ccc(OC5OC(C(=O)O)[C@@H](O)C(O)[C@H]5O)c5c4[C@@]3(CCN1CC1CC1)C2O5 (stereo partly drawn),6,-73,-14,/,18*,/,84*,3
COC(=O)C1=C(c2cccc(C#N)c2)C[C@@H]2CC[C@H]1N2C(=O)NCc1cccc2ccccc12,2,11,9,/,-2,/,/,/
CC(=O)OC1C=CC2[C@H]3Cc4ccc(O)c5c4[C@@]2(CCN3C)C1O5 (stereo partly drawn),6,i,-13,/,282*,/,-2,-1
O=C1/C(=C/c2ccccc2)C[C@@]2(O)[C@H]3Cc4ccc(O)c5c4[C@@]2(CCN3CC2CC2)C1O5 (stereo partly drawn),-1,13,3,/,-3,/,/,/
COC(=O)C1=C(c2cc3ccccc3s2)C[C@@H]2CC[C@H]1N2C,0,5,8,/,-1,/,/,/
CN(C(=O)Cc1ccc(Cl)c(Cl)c1)C(CN1CCCC1)c1cccc(OCC(=O)O)c1 (stereo not drawn),1,-308,-4,/,57*,/,37*,-1
CC(CN1CCOCC1)OC(=O)Cc1ccccc1 (stereo not drawn),0,8,5,-4,-2,6,/,/
COC(=O)C(=O)N1CC2(C)CNCC(C)(C1)C2=O,2,6,-17,5,-1,6,/,/
CC1(C)CN(S(=O)(=O)OCC(Cl)(Cl)Cl)C(=O)N1,2,-9,-26,-8,2,7,/,/
CC12CCC3C(CCC4(O)CC(O)CCC34C=NO)C1(O)CCC2C1=COC(=O)C1 (stereo not drawn),31*,-337,-118,/,77*,/,0,-1
C[C@@H]1O[C@@H](O[C@H]2C[C@@H](O)[C@]3(CO)[C@H]4[C@H](O)C[C@]5(C)[C@@H](C6=CC(=O)OC6)CC[C@]5(O)[C@@H]4CC[C@]3(O)C2)[C@H](O)[C@H](O)[C@H]1O,30*,-386,-33,-3,70*,14,79*,6
CC(=O)OC1CC2(O)C3CCC4CC(O)CCC4(C)C3CCC2(C)C1C1=CC(=O)OC1 (stereo not drawn),28*,-356,-108,/,81*,/,1,62*
COc1cc2c3cc1Oc1cc(ccc1O)C[C@@H]1c4c(cc(OC)c(O)c4Oc4ccc(cc4)C[C@H]3N(C)CC2)CCN1C,11,-189,-23,-8,34*,0,65*,-4
CCOC(=O)C1(c2ccccc2)CCN(CCC(=O)Nc2ccc(F)cc2)CC1,1,-492,-13,/,131*,/,153*,0
SMILES,HTR5A ag ctr,OPRM1-OPRD1 inv,HTR5A inv ag,PolyA inh,OPRM1-OPRD1 ag,NALP1 inh,MOR-DOR ag conf,HTR5A ag counter
COC(=O)C1=C(c2ccc(F)cc2OCc2ccccc2)C[C@@H]2CC[C@H]1N2C(=O)NCC1CC1,8,10,-1,/,-2,/,/,/
CCOC(=O)C1(c2ccccc2)CCN(CC(=O)c2ccc(NC(C)=O)cc2)CC1,-2,8,6,/,-2,/,/,/
CN(C)C1(CNC(=O)c2ccc(Cl)c(S(=O)(=O)NCc3ccco3)c2)CCCCC1,-2,-395,17,10,71*,-11,80*,1
C[C@H]1O[C@@H](OC2CC[C@]3(C=O)[C@H]4CC[C@]5(C)[C@@H](C6=CC(=O)OC6)CC[C@]5(O)[C@@H]4CC[C@]3(O)C2)CC2OC(C)(C)OC21 (stereo partly drawn),33*,-420,-127,14,73*,-5,-2,-2
Fc1ccc(C(OCCN2CCCC2)c2ccc(Br)cc2)cc1 (stereo not drawn),2,-3,12,-10,1,47*,/,/
CCOC(=O)C1(CCc2ccccc2)CCN(Cc2ccc(NC(C)=O)cc2)CC1,-1,i,2,-9,293*,14,372*,0
COc1cc(/C=C/c2nc3ccccc3c(=O)n2-c2ccccc2O)ccc1O,-1,5,6,13,-1,4,/,/
CN(C)CC1CCCCC1OC(=O)Cc1ccc(Cl)c([N+](=O)[O-])c1 (stereo not drawn),-1,-15,2,19,2,0,/,/
C=C1CC[C@@]2(O)[C@H]3Cc4ccc(O)c5c4[C@@]2(CCN3CC2CC2)[C@H]1O5,/,/,/,-13,/,13,/,/
